PubChem BioAssay (NCI)
About 79,000 compounds went through this panel and 15% of them were active in at least one assay; those are over-represented in the sample as a whole. No stated cut-off is given here; in the data, active means growth inhibition above about 70%; inactive means the rest.

Key:
[1] = NCI Yeast Anticancer Drug Screen. Data for the rad50 strain (AID 155);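 further: 0% = growth of vehicle-only cultures of the same strain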; conditions: S. cerevisiae rad50 strain growth inhibition; at 50.0 µM; hits give high values
In short: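 DNA repair mutant yeast, compound exposure, growth read-out; inhibition is taken relative to vehicle.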

[2] = NCI Yeast Anticancer Drug Screen. Data for the mec2-1 strain (AID 157); conditions: S. cerevisiae mec2-1 strain, at 50.0 µM, hits give high values
In short: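 Using mec2-1 yeast: add compound, measure growth, express inhibition versus vehicle-treated cultures.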

[3] = NCI Yeast Anticancer Drug Screen. Data for the sgs1 mgt1 strain (AID 161);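 further: 0% = growth of cultures given vehicle only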; conditions: S. cerevisiae sgs1 mgt1 strain, at 50.0 µM, hits give high values
In short: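 Growth of a repair-deficient yeast mutant was monitored after compound treatment and expressed as inhibition relative to vehicle-treated cultures.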

[4] = NCI Yeast Anticancer Drug Screen. Data for the cln2 rad14 strain (AID 165);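 further: 0% = growth equal to vehicle treated cultures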; conditions: S. cerevisiae cln2 rad14 strain, at 50.0 µM, hits give high values
In short: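 Yeast strain cln2 rad14, bearing defects in cell cycle control and DNA repair, serves as the test system; values reflect growth inhibition compared with vehicle.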

[5] = NCI Yeast Anticancer Drug Screen. Data for the bub3 strain (AID 167); conditions: S. cerevisiae bub3 mutant strain, at 50.0 µM, hits give high values
In short: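 In this screen, a yeast mutant lacking normal mitotic checkpoint function is challenged with compound. Relative growth versus vehicle gives the inhibition value.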

[6] = NCI Yeast Anticancer Drug Screen. Data for the mlh1 rad18 strain (AID 175); conditions: S. cerevisiae mlh1 rad18 strain growth inhibition; at 50.0 µM; hits give high values
In short: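 Steps: expose repair-defective yeast to compound; measure growth; express inhibition against vehicle-treated controls.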

Measured: growth inhibition

CCCC(=O)NC(Nc1ccc(S(=O)(=O)Nc2nc(C)cc(C)n2)cc1)(C(F)(F)F)C(F)(F)F
inactive: [1] -21.6% | [2] -37.9% | [3] -21.1% | [4] 13.2% | [5] -3.7% | [6] -21.4%

COc1ccc(Cc2nnc(SC)n2-c2ccc(F)cc2)cc1OC
inactive: [1] 8.7% | [2] -8.25% | [3] 21% | [4] 6.15% | [5] 25.2% | [6] 16.6%

CCOCC(C)(CO)CC(C)CO (stereo unspecified)
inactive: [1] -10.2% | [2] 1.35% | [3] -5.6% | [4] -6.6% | [5] -4.55% | [6] 4%

CCC1SCC(=O)N1c1nncs1 (stereo unspecified)
inactive: [1] 4.75% | [2] 18.9% | [3] 4.55% | [4] -8.6% | [5] 2.75% | [6] 2.95%

O=C(N/N=C\c1ccc2c(c1)OCO2)c1ccc2c(c1)OCO2
inactive: [1] 0.7% | [2] 0.05% | [3] 1.85% | [4] -15.2% | [5] 5.05% | [6] 0.55%

CC(C)CCCCCCCCCCCCC(=O)NCC(=O)NC1C(C)OC(Nc2ncnc3c2ncn3C)C(O)C1O (stereo unspecified)
inactive: [1] 10% | [2] -14.5% | [3] 9.3% | [4] 15.6% | [5] 4.05% | [6] 11.4%

Cc1c(Cl)cc([N+](=O)[O-])cc1Cl
inactive: [1] -13.2% | [2] 13.7% | [3] -11.8% | [4] 17.1% | [5] -3.45% | [6] 5.25%

CS(=O)(=O)c1ccc(/C=C2/C=Cc3ccccc32)cc1
inactive: [1] 19.1% | [2] 13.2% | [3] 6.35% | [4] 15.4% | [5] 30.2% | [6] 14.7%

c1ccc(-c2cnc(C3CCCCC3)o2)cc1
inactive: [1] 28% | [2] -14.1% | [3] 14.8% | [4] 10.2% | [5] 17.1% | [6] 5.55%

CC(C)(C)CNCCCBr
inactive: [1] -19.9% | [2] -4.8% | [3] -9.05% | [4] -13.3% | [5] 30.8% | [6] 8.15%

O=C(O)CC1CCCc2ccccc2C1CC(=O)O (stereo unspecified)
inactive: [1] 5.25% | [2] -4.3% | [3] 10.4% | [4] 8.8% | [5] 6.85% | [6] 7.4%

CC(C)CC1OCC(C)(C)C(C(C)C)O1 (stereo unspecified)
inactive: [1] -8% | [2] -6.1% | [3] -17.4% | [4] 2% | [5] -0.4% | [6] 0.4%

CC(C)(C)NCC(O)c1ccc(O)c(CO)n1 (stereo unspecified)
inactive: [1] 1.3% | [2] -8.05% | [3] -19.4% | [4] 9.05% | [5] -8.9% | [6] -3.3%

Cc1cc(Nc2ccc(O)cc2)nc(Nc2ccc(O)cc2)n1
inactive: [1] -8.25% | [2] -18.4% | [3] -35.3% | [4] -34% | [5] 10.9% | [6] -2.3%

CC1(OC(=O)Nc2ccccc2)CCCCC1
inactive: [1] 5.75% | [2] -0.8% | [3] 0.9% | [4] 3.55% | [5] 3.55% | [6] -9.95%

O=Cc1cc(C=O)c2ccc(=O)[nH]c2n1
inactive: [1] 4.75% | [2] 0.5% | [3] -8.55% | [4] 0.65% | [5] -1.25% | [6] -3.5%

O=C1C(Cl)=C(NC(CO)(CO)CO)C(=O)c2ccccc21
inactive: [1] 4.7% | [2] 16.6% | [3] -6.05% | [4] 1.6% | [5] 8.45% | [6] 8.15%

O=c1[nH]cc(CO)c(=O)[nH]1
inactive: [1] 0.35% | [2] 4.8% | [3] -1.7% | [4] 6% | [5] 11.9% | [6] -4%

Brc1ccccc1/C=N\N=C\c1ccccc1Br
inactive: [1] 12.9% | [2] 2.5% | [3] 12.2% | [4] -5.25% | [5] -6.4% | [6] 5.35%

N#CC(CC(=O)c1ccccc1)c1ccccc1 (stereo unspecified)
inactive: [1] -10.3% | [2] 4.95% | [3] -18.9% | [4] -28.9% | [5] -14.3% | [6] -7.05%

CCCCCCCCOC(=O)C1(O)CCCCC1
inactive: [1] 14.6% | [2] 28.4% | [3] 16.1% | [4] 4.2% | [5] 17.6% | [6] 36.1%

CC(=O)OC(OC(C)=O)c1ncccc1C(=O)OC(C)C
inactive: [1] -14.6% | [2] -13.2% | [3] -14.7% | [4] 10.8% | [5] -8.45% | [6] -21.7%

CN1CCc2[nH]nc(-c3n[nH]c4c3CN(C)CC4)c2C1
inactive: [1] 15.8% | [2] 0.85% | [3] 10.5% | [4] -0.05% | [5] -8.6% | [6] 13.6%

Cn1c2ccccc2c(=O)c2cc(NC(=O)/C=C/C(=O)Nc3ccc4c(c3)c(=O)c3ccccc3n4C)ccc21
inactive: [1] -3.25% | [2] 0.75% | [3] -2.7% | [4] -14.6% | [5] -3.8% | [6] 5.9%

CCOC(=O)COc1c(C)cccc1Cl
inactive: [1] 4.2% | [2] 0.6% | [3] -0.25% | [4] -28.9% | [5] -23.6% | [6] -24.6%

COC(=O)c1ccc(SCCC(C)=O)cc1
inactive: [1] -8% | [2] 5.3% | [3] -12.1% | [4] 9.9% | [5] 25.9% | [6] 0.7%

CN1CC[C@H]([C@@H](O)c2ccccc2)C1=O
inactive: [1] 4.95% | [2] -7% | [3] -3.5% | [4] -34.4% | [5] 0.35% | [6] 5.7%

COC(=O)c1ccc(NC(=O)c2cc(OC)c(OC)c(OC)c2)cc1
inactive: [1] -24.3% | [2] -24.1% | [3] -19.4% | [4] -5.05% | [5] -9% | [6] -24%

CN(C)P1(=O)N(c2ccc(Cl)cc2)P(=O)(N(C)C)N1c1ccc(Cl)cc1 (stereo unspecified)
inactive: [1] -14.2% | [2] -35.6% | [3] -13.1% | [4] 2% | [5] -25% | [6] -13.3%

CCOC(=O)NC(Nc1ccc(C(=O)O)cc1)(C(F)(F)F)C(F)(F)F
inactive: [1] -5.75% | [2] -10.8% | [3] -38.5% | [4] 18.6% | [5] 4.65% | [6] 11.4%

CCN(CC)CCN(C(=Nc1ccccc1)N1CCOCC1)c1ccccc1
inactive: [1] -19.8% | [2] -40.5% | [3] 3.6% | [4] -3.8% | [5] 4.8% | [6] -11.9%

O=P(CCC(CC(F)(F)C(F)(F)C(F)(F)C(F)(F)C(F)(F)C(F)(F)C(F)(F)F)P(=O)(N1CC1)N1CC1)(N1CC1)N1CC1 (stereo unspecified)
inactive: [1] 5.1% | [2] 3.5% | [3] -1.6% | [4] -5.1% | [5] -0.35% | [6] 2.35%

O=C(Nc1ccc(Cl)cc1)c1ccc(C(=O)Nc2ccc(Cl)cc2)cc1
inactive: [1] -12.9% | [2] -26.4% | [3] -20.1% | [4] 5.35% | [5] -6.4% | [6] -24.9%

O=C(O)c1cc(C(=O)O)cc(S(=O)(=O)N2CCOCC2)c1
inactive: [1] -2.1% | [2] 3.25% | [3] -3.8% | [4] -37.8% | [5] 6.05% | [6] -16.2%

Cc1ccc2[nH]c(C)c(C(=O)c3ccncc3)c2c1
inactive: [1] -2.75% | [2] -15.4% | [3] 4.15% | [4] -8.35% | [5] -10.7% | [6] -9.45%

CN(C)N=Nc1cccc(Cl)c1
inactive: [1] 25.9% | [2] 0.6% | [3] 10.3% | [4] 16.2% | [5] 8.8% | [6] 14.2%

c1ccc2c(c1)nc(NC1CCCC1)c1[nH]c(C3CCCC3)nc12
inactive: [1] -26.1% | [2] -36.6% | [3] -56.9% | [4] -10.3% | [5] -29.2% | [6] -50%

Cc1ccc(/C(O)=C/c2nc3ccc([N+](=O)[O-])cc3nc2/C=C(\O)c2ccc(C)cc2)cc1
inactive: [1] 13.8% | [2] -3.45% | [3] -23.1% | [4] -28.6% | [5] -19.2% | [6] -14%

BrC1=CCC23CC=C(Br)[C@H]4CC2(COC3)C[C@@H]1O4 (stereo partly specified)
inactive: [1] 25.2% | [2] -0.55% | [3] 0.6% | [4] -0.05% | [5] -19.4% | [6] -9.75%

CCCOC(=O)c1ccc(C(C)C)cc1
inactive: [1] 1.1% | [2] 0.8% | [3] -5.3% | [4] 3.7% | [5] 2.25% | [6] -1%

OC1c2ccccc2C(O)c2c1ccc1c2CN(Cc2ccccc2)CC1 (stereo unspecified)
inactive: [1] 5.05% | [2] 8.25% | [3] 1.95% | [4] 15.1% | [5] 1.3% | [6] 33.2%
